Source: PubChem (National Center for Advancing Translational Sciences (NCATS))
HttQ103 aggreg – reduces HttQ103-GFP aggregates in PC12 cells; PC12 HttQ103-GFP aggregates, Acumen cytometry, 40 h; Potency, µM (titrated, usually from 46.1 µM), without a hit: at the top dose activity change, negative = inhibition, most hits filed as inhibitors; 220,000 tested, 1.1% active; AID 1688; active = well fitted curve in the direction sought with a large enough effect; inconclusive = small, poorly fitted or top-dose-only effect, or another doubt; inactive = no such curve, though single readings can be large; an effect the other way counts as inactive or inconclusive; also: % is scaled to controls: 0 for no effect and ±100 for the full control effect; nearly all actives have a fitted effect of over 60% in size
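Using laser scanning cytometry, GFP-positive aggregates were counted after lysis of PC12 cells induced with 100 nM tebufenozide to express HTT exon 1 Q103–GFP. Compounds were tested in titration.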
ALDH1A1 block – blocks purified human ALDH1A1 activity; P00352; Purified ALDH1A1, NADH fluorescence, propionaldehyde substrate; Potency, µM (series often up to 75.3 µM), inactives show at the highest dose activity, negative = inhibition, hits mostly inhibitors; 220,000 tested, 7.3% active;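 also: plate controls were no enzyme wells and a reference inhibitor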
Target sequence (P00352 whole entry, looked up): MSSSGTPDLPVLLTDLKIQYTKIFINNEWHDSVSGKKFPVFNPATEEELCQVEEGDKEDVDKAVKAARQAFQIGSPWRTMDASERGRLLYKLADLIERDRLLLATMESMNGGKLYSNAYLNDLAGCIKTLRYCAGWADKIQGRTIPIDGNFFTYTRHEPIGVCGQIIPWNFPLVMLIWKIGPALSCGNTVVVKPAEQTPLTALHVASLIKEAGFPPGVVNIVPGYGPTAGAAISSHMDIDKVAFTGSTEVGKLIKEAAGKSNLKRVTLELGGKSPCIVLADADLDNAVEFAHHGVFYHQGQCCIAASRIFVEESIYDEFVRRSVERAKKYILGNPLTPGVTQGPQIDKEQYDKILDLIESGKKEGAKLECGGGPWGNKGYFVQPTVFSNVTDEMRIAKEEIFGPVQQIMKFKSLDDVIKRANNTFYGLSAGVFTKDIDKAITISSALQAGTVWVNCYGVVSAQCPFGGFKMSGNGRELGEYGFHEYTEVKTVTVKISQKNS
Lamin A splicing – modulators of lamin A splicing; HeLa LMNA splicing GFP/RFP minigene ratio, 48 h; Potency, µM (highest dose often 46.1 µM), without a hit: at the top dose ratio change, negative = inhibition, usual class: inhibitors; 200,000 tested, 0.01% active; active = well fitted inhibition curve with a large enough effect in the signal ratio, with a control signal flat, not every such curve was filed as active; inconclusive = small, poorly fitted or top-dose-only effect, or effect the other way, or a change in a side signal; the % refers to the signal ratio; also: % is scaled to controls: 0 for no effect and ±100 for the full control effect
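S3 HeLa stable clones carrying a lamin A-EGFP splicing minigene plus DsRed2 were seeded at 600 cells/well in Opti-MEM with 2% FBS, pin-dosed and incubated 48 h at 37°C. Acumen cytometry (488 nm) gave the GFP/RFP total-intensity ratio.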
HPGD inh – blocks human HPGD enzyme activity | purified HPGD, NADH fluorescence kinetic, PGE2 substrate | Potency, µM, for the others: at the highest dose activity change, negative = inhibition, hits mostly inhibitors | 150,000 tested, 4.3% active | AID 894; also: % is scaled to controls: 0 for no effect and ±100 for the full control effect
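20 nM HPGD preincubated 15 min at room temperature with compound in 50 mM Tris-HCl pH 8, 0.01% Tween 20. Started with 1 mM NAD+ and 30 uM prostaglandin E2; NADH fluorescence (360/450 nm) read 5 times over 30-s intervals, last minus first.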
HTT cytoprotect – cytoprotection in Huntington HTT-Q103 PC12 cell model; PC12 HTT-Q103 induced, cytoprotection, ATP luminescence, 40 h; Potency, µM (doses to about 56.4 µM), inactives show cytoprotection (ATP increase), actives largely listed as activators; 230,000 tested, 0.14% active; AID 1471; active = well fitted curve in the direction sought with a large enough effect; inconclusive = small, poorly fitted or top-dose-only effect, or another doubt; inactive = no such curve, though single readings can be large; an effect the other way counts as inactive or inconclusive; also: % of control where 0% means no effect; nearly all actives have a fitted effect of over 45% in size
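Compounds added alongside 100 nM tebufenozide, which induces toxic Q103 huntingtin exon 1-GFP in stable PC12 cells; surviving cells quantified by luminescent ATP measurement. Medium: phenol red-free DMEM, 5% equine and 5% calf serum.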
Numbers without * were called inactive; ? = inconclusive; nt = not tested or not shown; [ ] = another dose, or the depositor's remark. Sampled rows, rich in hits. Any-hit rate of the full collection: about 8.8%. Unless noted, calls follow the shape of the dose curve; as a rule, active = well fitted inhibition curve with a large enough effect (not every such curve was filed as active); inconclusive = small, poorly fitted or top-dose-only effect, or another doubt; inactive = no such curve, though single readings can be large or run the other way. Potency is read from the fitted curve at half-maximal effect.

SMILES	HttQ103 aggreg	ALDH1A1 block	Lamin A splicing	HPGD inh	HTT cytoprotect
NC(=O)CSc1n[nH]c(-c2ccco2)n1	-15%[9.22 µM]	nt	nt	nt	-10%[10 µM]
CCOC(=O)c1c(C)[nH]c(C)c1S(=O)(=O)N1CCC(C(=O)Nc2ccc(OC)c(OC)c2)CC1	nt	nt	-8%[46 µM]	nt	nt
FC(F)(F)c1ccc(N2CCN(c3ncnc4c3nnn4Cc3ccccc3Cl)CC2)cc1	-15%	?	1%	?	-9%[10 µM]
CSc1nncc(/C(C)=N\Nc2ccccc2)n1	9%	?	11%	-19%	1%
Cc1ccccc1OCc1nnc(SCC(=O)Nc2ccc3nc(SCC(=O)Nc4ccccc4)sc3c2)n1C	19%	13µM*	?	-12%	nt
COc1ccc(N2CCC(CNC(=O)Nc3ccc(Cl)cc3)C2)cc1 (configuration not stated)	?	5.6µM*	?	nt	-9%
CCOc1ccc(C(=O)NC(=S)Nc2ccccc2N2CCOCC2)cc1Br	-2%	4µM*	?	-13%	10%[10 µM]
Fc1ccc(-c2nnc(CN3CCC(c4nc5ccccc5s4)CC3)o2)cc1	11µM*	-15%	?	-19%	-20%
COc1ccc(-n2c(-c3ccc(Cl)cc3)c[n+]3c2CCc2ccccc2-3)cc1	13µM*	9%	?	nt	-68%
Cc1ccc(N(C(=O)Nc2ccccc2)C2=NCC(C)S2)cc1 (configuration not stated)	5%	-6%	1%	11µM*	-9%[10 µM]
COc1cc(C2C(=O)N(C3CCCCC3)CC(=O)N2C2CCCCC2)ccc1OC(C)C (configuration not stated)	nt	nt	-12%[46 µM]	nt	nt
Cc1ccc(C(=O)NCC(=O)NCC(=O)OCC(=O)c2ccc([N+](=O)[O-])cc2)cc1	12%	1µM*	14%	-14%	-8%
CCC/C=C(\CCC)C(NC(=O)c1ccccc1)c1ccc(C(=O)OC)cc1 (configuration not stated)	nt	-10%	nt	-13%	10%
CN1CCN(C(=O)c2ccc(CSc3nc4ccncc4n3Cc3ccc(F)cc3)cc2)CC1	-25%	-2%	?	16µM*	nt
COc1ccccc1C(=O)NNC(=S)NC(=O)c1sc2ccccc2c1Cl	-33%	-11%	-11%	-10%	31%[10 µM]
CCCn1c(C)cc(C(=O)COc2ccc(C)nc2[N+](=O)[O-])c1C	17%	?	-10%	nt	15%[10 µM]
c1ccc(-n2nnnc2SCc2ccccn2)cc1	-9%	?	-8%	-7%	5%
COc1ccc(NC(=S)NC(=O)c2csnn2)cc1	-6%[9.22 µM]	1%	nt	nt	14%[10 µM]
COCCCNC(=S)N1CCN(c2ccc([N+](=O)[O-])cc2)CC1	-23%	28µM*	?	-8%	9%[10 µM]
CCCNc1nc(NCc2ccccc2OC)c2cnn(C)c2n1	nt	nt	-1%[46 µM]	nt	nt
O=C(Nc1ccc2c(c1)OCO2)c1ccccc1SCC(=O)N1CCCC1	?	1.3µM*	6%	28µM*	-5%[10 µM]
CCOC(=O)N1CCC(NC(=O)c2ccc(Cl)cc2)CC1	-28%[9.22 µM]	nt	nt	nt	10%[10 µM]
Cc1ccc(NC(=O)CCS(=O)(=O)c2cccc3nonc23)c(C)c1	nt	nt	-14%[46 µM]	nt	nt
Cc1[nH]c(-c2ccco2)nc1C(=O)O	-1%	-1%	-2%	-6%	-1%
COc1ccc(-c2nnc(SCC3CCCO3)n2C)cc1 (configuration not stated)	11%	?	nt	nt	-105%
Cc1cccc(-n2c(CNC(=O)c3ccc(S(=O)(=O)N4CCCC4)cc3)n[nH]c2=S)c1	11%	?	-4%	-23%	10%
C/C(=N\NC(=O)c1ccc(-c2ccccc2)cc1)c1cccc(N)c1	-5%[9.22 µM]	22µM*	-6%[46 µM]	nt	13%[10 µM]
Cc1cc(C)c(NC(=O)Cn2nc(-c3ccncc3)ccc2=O)c(C)c1	nt	nt	-3%[46 µM]	nt	nt
